Measurements as given in PubChem BioAssay (NCI).
The panel holds about 83,000 compounds, 20% with a hit somewhere; the sample as a whole holds those more often.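 For each line, cells grew in 96-well plates with the test compound present at a single concentration for 48 hours.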 Unmarked numbers belong to inactive results. Activity calls are given as the source filed them. Rule for the calls: active = growth percent below 10; inactive = the rest.

Tests used:
Test in all cases: NCI-60 one-dose screen, 48 h (100 = growth as untreated, 0 = no growth, -100 = all killed)
Settings in all cases: 10 µM
DU-145 prostate = system: DU-145 prostate
K-562 leukemia = system: K-562 leukemia
MALME-3M melanoma = system: MALME-3M melanoma
MDA-MB-231 breast = system: MDA-MB-231 breast
SF-268 CNS = system: SF-268 CNS
SF-295 CNS = system: SF-295 CNS
SF-539 CNS = system: SF-539 CNS
UACC-257 melanoma = system: UACC-257 melanoma
M14 melanoma = system: M14 melanoma

| SMILES | growth (DU-145 prostate) | growth (K-562 leukemia) | growth (MALME-3M melanoma) | growth (MDA-MB-231 breast) | growth (SF-268 CNS) | growth (SF-295 CNS) | growth (SF-539 CNS) | growth (UACC-257 melanoma) | growth (M14 melanoma) |
| --- | --- | --- | --- | --- | --- | --- | --- | --- | --- |
| Cc1noc2c(Cc3ccc([N+](=O)[O-])cc3)nn(CC(=O)N/N=C/c3ccc(Cl)cc3)c(=O)c12 | 61.6% | 72.8% | 36.9% | 4.43% (active) | 23.5% | 70.1% | 8.2% (active) | 81% | 68.1% |
| CC[C@]12C=CCN3CC[C@@]4(c5cc(C#CCNc6ccc(C)c(Nc7nccc(-c8cccnc8)n7)c6)c(OC)cc5N(C)[C@H]4[C@@](O)(C(=O)OC)[C@@H]1OC(C)=O)C32 (some centres not stated) | 59.7% | 35.1% | 61.1% | 39.6% | 57.9% | 39.5% | 8.99% (active) | 70.2% | 45.1% |
| O=C(NCCCCCCCCCC[P+](c1ccccc1)(c1ccccc1)c1ccccc1)c1ccc(-n2nc(-c3ccccc3O)nc2-c2ccccc2O)cc1 | -45.8% (active) | 6.35% (active) | -94% (active) | -73.6% (active) | -28.8% (active) | -90.4% (active) | -95.9% (active) | -71.5% (active) | -84.9% (active) |
| Cc1ccc2nc(-c3ccc(-c4nnc(SCC(=O)Nc5ccc(Cl)cc5)o4)cc3)[nH]c2c1 | 45% | 18% | 26.2% | 10.6% | 68.6% | 21.4% | 57% | 102% | 53.6% |
| O=C1c2ccccc2C(=O)c2c1c(C(=O)c1ccc(Cl)cc1)n1c2ccc2c3ccccc3ccc21 | 108% | 106% | 101% | 89.9% | 105% | 99.1% | 88.5% | 107% | 107% |
| COc1cc(C2CC(c3ccc(C)cc3)=Nc3c(N)nc(N)nc3N2)ccc1Oc1nc(Nc2ccc(F)cc2)nc(N(C)C)n1 (configuration not stated) | 53.7% | 19.8% | 64.8% | 38.7% | 54.7% | 68.8% | 72.9% | 76.7% | 67.5% |
| CCCCOc1ccc(Nc2nc3ccccc3nc2Nc2ccc(OCCCC)cc2)cc1 | 87.9% | 77.3% | 106% | 109% | 82% | 87.5% | 106% | 97.3% | 88.5% |
| O=C(NO)c1ccc(CNC(=O)[C@H]2Cc3c([nH]c4ccccc34)[C@H](c3ccc(Cl)cc3)N2)cc1 | 10.7% | 9.83% (active) | 6.92% (active) | -11.1% (active) | 22.6% | -17.4% (active) | 2.84% (active) | 15.1% | 23% |
| CN1CCN(Cc2ccc(NC(=O)c3cncc(C#Cc4cnc5ccc(N[C@H]6CCOC6)nn45)c3)cc2C(F)(F)F)CC1 | -99.9% (active) | 0.651% (active) | -97.3% (active) | -92.4% (active) | -74.5% (active) | -98.4% (active) | -99.7% (active) | -84.1% (active) | -82% (active) |
| Cc1cc(=O)oc2cc(OCCCCOc3ccc(/C=C/C(=O)Nc4ccc(F)c(Cl)c4)cc3)ccc12 | 89.1% | 88% | 71% | 97.1% | 111% | 101% | 89.3% | 97.8% | 95.9% |
| Cc1ccc2nc(COc3ccc(C(=O)NNC(=S)NC(=O)c4ccccc4)cc3)[nH]c2c1 | 64.7% | 21.8% | 80.9% | 71.5% | 55.2% | 25.3% | 41.9% | 83.4% | 65.2% |
| Brc1ccc(N/N=C/c2c[nH]c3ccccc23)nc1 | 37.7% | 11.7% | 64.1% | -26% (active) | 21.4% | 25.3% | 21% | 70.8% | 14.3% |
| CN1CCO/C1=C(/NC(=O)c1ccc(Cl)cc1)[P+](c1ccccc1)(c1ccccc1)c1ccccc1 | 95.2% | 50.3% | 69.2% | 61.8% | 97% | 80.2% | 94.5% | 62.4% | 88.5% |
| CN1C(=O)N(C)C2SC(N/N=C/c3ccc(F)cc3)=NC21 (configuration not stated) | 76.3% | 15% | 40.1% | 38.7% | 52.1% | 30.8% | 29.3% | 67.7% | 23.8% |
| CCOc1ccc(/C=N/NC(=O)Cn2nc(Cc3ccccc3)c3onc(C)c3c2=O)cc1 | 30.6% | 75% | -11.8% (active) | 9.5% (active) | -9.54% (active) | 10.8% | -47.2% (active) | 66.2% | 57.6% |
| O=C(CSc1nnc(-c2c[nH]c3ccccc23)n1-c1ccccc1)c1ccccc1 | 85.7% | 52.8% | 37.4% | 27% | 31.7% | 72% | 7.59% (active) | 103% | 73.6% |
| CCOC(=O)C1=C(N)N(c2ccc(C)cc2)C2=C(C(=O)CC(C)(C)C2)C1c1ccccc1OC (configuration not stated) | 107% | 98.4% | 93.4% | 95.5% | 100% | 91% | 101% | 104% | 112% |
| Cc1ccn2c(C(=O)c3ccc(Br)cc3)cc(-c3cc(-c4ccc(N(C)C)cc4)c(C#N)c(N)n3)c2c1 | 56.2% | 68.7% | -1.54% (active) | 39.5% | 68% | 68.1% | 24.2% | 79.7% | 57.7% |
| Cc1noc2c(Cc3ccccc3)nn(CC(=O)N/N=C/c3ccc(Cl)cc3)c(=O)c12 | 68.9% | 93.7% | 34.4% | 5.74% (active) | 59.8% | 38.8% | 67.7% | 96% | 94.4% |
| O=C(Cn1nc(-c2ccccc2)ccc1=O)NN1C(=O)c2ccccc2C1=O | 105% | 99.8% | 90.1% | 100% | 97.9% | 96.5% | 91.2% | 113% | 107% |
| CC(=O)Oc1ccccc1C(=O)Oc1ccc(C(=O)/C=C/c2ccncc2)cc1 | 46.2% | 11.6% | 86.2% | 40.8% | 75% | 59.1% | -35.6% (active) | 94.9% | 47.6% |
| COc1cccc(-c2ccnc(/N=C(\N)Nc3ccc(S(=O)(=O)Nc4nc(C)cc(C)n4)cc3)n2)c1 | 111% | 92% | 98% | 95.9% | 104% | 93.7% | 95.2% | 111% | 114% |
| Nc1nc(Nc2ccccc2)nn1Cc1c(Cl)cccc1Cl | 48% | 12.8% | 31.4% | 24.1% | 50% | 46.6% | 37.6% | 69.7% | 35.5% |
| O=C(Cn1nc(-c2ccccc2)ccc1=O)NNC(=S)NC1CCCCC1 | 117% | 90.4% | 105% | 109% | 113% | 101% | 97.3% | 111% | 122% |
| CN1C(=O)N(C)C2SC(N/N=C/c3ccccc3F)=NC21 (configuration not stated) | 94.7% | 17.2% | 59.4% | 50.2% | 78.7% | 62% | 54.3% | 82.7% | 36.5% |
| CC1(C)[C@@H](NCO)CC[C@]2(C)[C@H]3C(=O)C=C4[C@@H]5C[C@](C)(CO)CC[C@]5(C)CC[C@@]4(C)[C@]3(C)CC[C@@H]12 | 79.4% | 8.51% (active) | 49% | 44.2% | 68.8% | 2.19% (active) | 45.4% | 33.4% | 25.5% |
| COc1cc(/C=C/C(=O)c2ccc(C(F)(F)F)cc2)ccc1Oc1nc(Nc2ccc(F)cc2)nc(N(C)C)n1 | 82.9% | 48.2% | 87.7% | 85.6% | 65.5% | 64.1% | 93.8% | 75.1% | 72.8% |
| Clc1cccc(N/N=C/c2c[nH]c3ccccc23)n1 | 48.7% | 13.8% | 50.6% | -0.126% (active) | 19.9% | 49.5% | 6.26% (active) | 68% | 43.6% |
